Compound activity (PubChem BioAssay)
Beta cell apopt – inhibitors of cytokine-induced beta cell apoptosis, primary screen, luminescence; 300,000 tested, 0.8% active; AID 435005, 2010; INS-1E cytokine-induced death, ATP luminescence, 48 h; percent of positive-control rescue, neutral wells zero; protection from apoptosis, % (no concentration beside the values);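 active means Every replicate reaches about 75%, or at least half do and their mean reaches it too, limit read from the data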;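 further: 0% = cytokine-treated negative control wells and 100% = positive control rescue; higher means more ATP so stronger rescue from cytokine killing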
CSC inhib – cancer stem cell viability inhibitors, primary screen, luminescence; cancer stem cell-like cells viability; inhibition, % at 7.5 µM; 300,000 tested, 1.1% active; AID 2717, 2010; in the data active means inhibition above about 75%; tested in HMLE shEcad cells
Mdm2 MdmX PPI – inhibitors of human Mdm2-MdmX association, primary screen, cell-based, luminescence, split luciferase, SaOS-2, uHTS; Protein Mdm4 (Homo sapiens) + E3 ubiquitin-protein ligase Mdm2 (Homo sapiens), …; SaOS-2 split-luciferase Mdm2/MdmX complementation; inhibition, % at 8 µM; 330,000 tested, 3% active; AID 485346, 2010;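 active means inhibition of at least 50% at 8 µM in the primary screen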
Target sequence (O15151 whole entry, looked up): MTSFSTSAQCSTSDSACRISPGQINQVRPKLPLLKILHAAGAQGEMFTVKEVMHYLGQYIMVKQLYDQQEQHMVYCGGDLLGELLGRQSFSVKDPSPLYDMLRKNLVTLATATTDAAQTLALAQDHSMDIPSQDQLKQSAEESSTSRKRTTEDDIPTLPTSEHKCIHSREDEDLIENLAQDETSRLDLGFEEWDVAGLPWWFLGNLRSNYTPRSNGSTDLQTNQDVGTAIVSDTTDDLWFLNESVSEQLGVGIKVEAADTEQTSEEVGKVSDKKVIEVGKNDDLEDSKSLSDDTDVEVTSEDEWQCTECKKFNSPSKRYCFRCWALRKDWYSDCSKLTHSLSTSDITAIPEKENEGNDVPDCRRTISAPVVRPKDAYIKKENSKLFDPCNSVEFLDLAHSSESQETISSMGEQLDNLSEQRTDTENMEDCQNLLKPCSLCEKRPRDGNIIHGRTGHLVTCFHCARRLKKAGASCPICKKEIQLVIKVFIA
Target sequence (Q00987 whole entry, looked up): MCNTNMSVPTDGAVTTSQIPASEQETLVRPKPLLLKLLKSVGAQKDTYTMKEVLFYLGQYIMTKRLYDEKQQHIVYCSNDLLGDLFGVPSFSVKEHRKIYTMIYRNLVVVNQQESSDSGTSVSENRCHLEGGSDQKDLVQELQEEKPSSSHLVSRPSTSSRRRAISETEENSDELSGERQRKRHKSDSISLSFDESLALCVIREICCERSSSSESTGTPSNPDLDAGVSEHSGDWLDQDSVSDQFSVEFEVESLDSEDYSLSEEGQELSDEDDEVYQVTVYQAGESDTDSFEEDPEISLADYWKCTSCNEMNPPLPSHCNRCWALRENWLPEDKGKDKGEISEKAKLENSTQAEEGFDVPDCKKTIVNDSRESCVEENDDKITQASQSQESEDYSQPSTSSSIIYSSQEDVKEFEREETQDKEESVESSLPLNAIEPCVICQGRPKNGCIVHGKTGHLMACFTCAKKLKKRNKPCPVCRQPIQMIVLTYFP
697 NFkB inh – inhibitors of PMA/ionomycin-induced NF-kB reporter, 697 cells, primary screen, B-cell NF-kB inhibitor project, cell-based, luminescence, uHTS. 697 B-cell NF-kB luciferase reporter, 16 h. inhibition, % at 4 µM. AID 435022, 2010. 330,000 tested, 0.33% active; in the data active means inhibition above about 35%
Jurkat NFkB inh – inhibitors of induced NF-kB luciferase reporter, primary screen, TCR NF-kB activation inhibitor project, cell-based, luminescence, uHTS; inhibition, % at 4 µM; 330,000 tested, 0.53% active; Jurkat, PMA/ionomycin-induced NF-kB luciferase reporter; in the data active means inhibition above about 50%
Gli-Sufu antag – Gli-Sufu pathway antagonists, primary screen, luciferase luminescence, Sufu-KO-LIGHT cells, uHTS | Sufu-KO-LIGHT fibroblasts, Gli luciferase reporter luminescence | inhibition, % at 5 µM | 340,000 tested, 0.74% active | AID 588413, 2011;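 active means inhibition above about 55%, limit read from the data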;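 further: 0% = DMSO-treated cells and 100% = wells with medium but no cells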
Mdm2-MdmX conf – Mdm2-MdmX complex disruptors, retested hits, confirmation, luminescence, single concentration; shares compounds with Mdm2 MdmX PPI; AID 489028, 2010; inhibition, % at 8 µM; Mdm2-MdmX binding, luminescent assay; 10,000 tested, 55% active; in the data active means inhibition above about 40%
FLuc counter – full-length luciferase signal inhibition, confirmation, counter-screen for Mdm2/MdmX interaction inhibitor project, cell-based, single concentration, SaOS-2. shares compounds with Mdm2 MdmX PPI. SaOS-2 full-length luciferase counterscreen, luminescence. inhibition, % at 8 µM. 6,200 tested, 77% active. AID 504607, 2011;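 active means mean inhibition at 8 µM reaching about 37%, which flags the compound as non-specific, limit read from the data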;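 further: p53-null SaOS-2 cells with luciferase driven by a doxycycline-inducible promoter; compound on cells about two nights before reading with doxycycline added after day one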
* hit, by the source's call; · = not tested or not shown. Most compounds without a hit are left out; they make up all but 4.5% or so of the library.

SMILES | Beta cell apopt | CSC inhib | Mdm2 MdmX PPI | 697 NFkB inh | Jurkat NFkB inh | Gli-Sufu antag | Mdm2-MdmX conf | FLuc counter
COC(=O)c1ccc(C(=O)NC(=S)Nc2ccc3nc(SC)sc3c2)cc1 | -6.2 | -10.0 | 80.7* | -33.2 | -12.6 | -0.6 | 24.9 | ·
CCOC(=O)COc1ccc2nsnc2c1 | -2.5 | · | -11.5 | 4.5 | -6.4 | -2.8 | · | ·
CCCCCCC(=O)NNC(=O)c1c(O)c2ccccc2n(CC)c1=O | -1.1 | 10.0 | 5.5 | 11.8 | -1.2 | -4.4 | · | ·
O=C(O)c1ccc(S(=O)(=O)/N=C2\C=C(Nc3ccccc3F)C(=O)c3ccccc32)cc1 | 99.3* | 103.8* | 72.3* | -70.7 | -56.5 | -15.3 | 64.8* | 5.2
Cc1ccc(NC(=O)c2cc(-c3ccc4c(c3)OCO4)on2)cc1C | 1.5 | 11.7 | 21.4 | -8.8 | 11.8 | -1.8 | · | ·
O=C(CSC(=S)N1CCCC1)NCC(=O)Nc1ccc(F)c(F)c1 | -5.4 | 7.3 | -12.0 | -3.9 | 9.0 | -1.8 | · | ·
Cc1ccc(CC(=O)NCCN2CCOCC2)cc1 | 1.5 | -8.3 | 29.0 | 16.7 | -3.8 | -14.0 | · | ·
OCCCNc1ncnc2scc(-c3ccc(Cl)cc3)c12 | -14.1 | -13.2 | 70.8* | -28.7 | -0.9 | -11.3 | 59.8* | 33.2
NC(=O)c1sc2nc(N3CCCCC3)c3c(c2c1N)CCCC3 | -4.9 | -16.5 | -16.5 | -20.0 | -14.3 | 35.1 | · | ·
O=C(Nc1nc2ccc(F)cc2s1)C1CCN(S(=O)(=O)c2cc([N+](=O)[O-])ccc2Cl)CC1 | 110.7* | 12.5 | 88.2* | -108.3 | 27.1 | 33.8 | 78.3* | 25.5
COc1cc(/C=C/[N+](=O)[O-])ccc1OC(=O)c1cc2ccccc2oc1=O | 17.5 | 50.5 | 50.8* | -12.0 | -9.8 | 13.9 | 3.0 | ·
CCOC(=O)Cc1csc(N/N=C/c2cccc([N+](=O)[O-])c2)n1 | 3.8 | -9.4 | -8.1 | 19.5 | -3.0 | -8.2 | · | ·
O=C(Nc1ccccc1C(=O)N/N=C/c1ccncc1)c1ccccc1 | 40.9 | 40.7 | 13.7 | -7.8 | -5.8 | -36.3 | · | ·
O=C(OCC(=O)N1CCN(C(=O)c2ccco2)CC1)c1ccccc1NCCO | -1.4 | -8.9 | -0.9 | -56.3 | 9.7 | 0.3 | · | ·
CCc1ccccc1NC(=O)c1ccc(CN2CCC(Cc3ccccc3)CC2)cc1 | 0.4 | 21.2 | 51.2* | -18.3 | 17.2 | -6.3 | 36.4 | 75.9*
O=C(CN1C(=O)c2ccccc2S1(=O)=O)c1ccc(O)c(O)c1 | 1.8 | -3.8 | 55.7* | 16.6 | 20.6 | 29.4 | 55.0* | 74.3*
COc1ccc(-n2c(C)cc(C(=O)CCl)c2C)cc1 | 37.6 | 94.9* | 100.3* | 15.1 | 6.5 | 6.1 | 61.2* | 49.2*
CCN1CCN(c2ccc(Nc3ccnc4ccccc34)cc2)CC1 | 3.9 | · | 86.7* | -3.1 | 33.1 | -3.5 | 84.3* | 29.8
Cc1ccc(-c2nn(-c3ccccc3)cc2CSC(=N)N)cc1 | 18.5 | 33.6 | 52.0* | -21.3 | -3.0 | 20.4 | 5.7 | ·
Nc1c2nc(-c3ccccc3)[nH]c(=O)c2nc(=O)n1-c1ccccc1 | 4.5 | -0.3 | 62.7* | -0.2 | -2.4 | 5.3 | 11.6 | ·
CSc1ccc(C(=O)N2CCC(CCC(=O)NC3CC3)CC2)cc1 | -8.5 | 4.5 | -1.7 | 8.0 | 7.0 | 0.1 | · | ·
Cc1ccc(/C=C/c2onc(C)c2S(=O)(=O)N2CCC(C(=O)N3CCCCC3)CC2)cc1 | 16.9 | 28.9 | 43.7 | 14.2 | 18.1 | 1.1 | · | ·
O=C(CCN1C(=O)/C(=C\c2ccccc2Cl)SC1=S)N1CCN(c2ccccc2)CC1 | -15.5 | 20.9 | 98.0* | -9.9 | 6.5 | 8.2 | 80.2* | 41.6*
COc1ccc(CCNC(=O)[C@H](C)NC(=O)N2CCn3c2nc2ccccc23)cc1OC | -3.3 | -6.9 | -2.7 | 8.7 | 3.0 | -6.8 | · | ·
COc1ccc(Nc2nc(-c3ccccc3F)nc3ccccc23)cc1OC | 14.8 | 11.0 | 54.8* | 12.0 | -21.0 | 37.7 | 33.5 | ·
SMILES | Beta cell apopt | CSC inhib | Mdm2 MdmX PPI | 697 NFkB inh | Jurkat NFkB inh | Gli-Sufu antag | Mdm2-MdmX conf | FLuc counter
COc1ccc2cc3c(N)nn(C(=O)c4ccc(F)cc4)c3nc2c1 | -27.7 | -8.2 | 82.3* | 1.5 | 22.0 | -21.5 | 89.0* | 46.6*
CCCOc1ccc(S(=O)(=O)n2cc(F)c(=O)[nH]c2=O)cc1 | 2.5 | 9.2 | 18.9 | 3.4 | -15.8 | -1.9 | · | ·
CCC(=O)c1ccccc1OCCCCn1cncn1 | -7.6 | -5.6 | 16.8 | -9.8 | -0.1 | 3.1 | · | ·
CN(CC(=O)Nc1cccc(F)c1)C(=O)CCNC(=O)c1ccco1 | -1.0 | · | 6.4 | 8.4 | 17.8 | 2.5 | · | ·
CCOc1ccc(C(=O)N[C@H](C(=O)Nc2cccc(S(=O)(=O)N3CCOCC3)c2)C(C)C)cc1 | · | · | 18.6 | 25.7 | 22.1 | -0.3 | · | ·
O=C(COc1ccc(Br)cc1CNCCc1ccccc1)NCc1ccccc1 | 42.1 | 30.9 | 55.7* | -8.1 | -18.7 | -1.1 | 29.6 | ·
COc1ccc(-c2nnc(SCC(=O)Nc3sc4c(c3C#N)CCCC4)n2-c2ccccc2)cc1 | · | · | 78.3* | -16.8 | -1.9 | 21.3 | 0.5 | ·
COc1cc(CNCCc2ccccc2)cc(Br)c1OCC(=O)Nc1ccccc1C | 7.3 | · | 74.1* | 8.0 | 1.7 | 26.7 | 37.7 | 72.2*
COC(=O)c1cnn(-c2ccccc2)c1/C=N/NC(=S)Nc1ccc(Cl)cc1 | 3.6 | 5.1 | 52.4* | -56.6 | 1.5 | -1.4 | 53.8* | 54.0*
CC(Sc1ncnc2sc(-c3ccccc3)cc12)C(=O)NCC1CCCO1 (stereo not given) | -1.3 | 30.2 | 67.4* | -25.7 | 0.8 | -5.8 | 59.4* | 91.0*
CCCNC(=O)c1ccc2c(=O)c(O)c(-c3ccc(OC)cc3)[nH]c2c1 | 0.0 | 29.2 | 50.2* | -24.3 | -0.1 | 10.2 | 13.6 | ·
Cc1nn2c(NCc3ccccn3)c3c(nc2c1-c1ccccc1)CCC3 | 56.2 | 31.1 | 53.5* | 5.6 | -1.7 | 43.0 | 33.1 | 7.1
C=CCn1c(Sc2ncc([N+](=O)[O-])s2)n[nH]c1=O | 60.3 | 106.0* | 66.4* | -3.2 | 18.6 | -0.6 | 87.5* | 56.2*
